PfHsp90 set2 – inhibits growth of yeast expressing Plasmodium falciparum Hsp90 | S. cerevisiae expressing PfHsp90, BacTiter-Glo ATP, 48 h; yeast lacking PDR1 and PDR3 efflux regulators | inhibition, % at 9.4 µM | hit rate 0.32% among 310,000 | AID 504621;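 active means every replicate shows inhibition above about 80%, whatever the replicate mean, limit read from the data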
tim23-1 inh – growth inhibitors of tim23-1 mutant yeast | inhibition, % at 20 µM | hit rate 1.3% among 330,000 | AID 463212 | S. cerevisiae tim23-1 growth, BacTiter-Glo luminescence, 24 h;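 active means growth inhibition of the mutant yeast at or above 50%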;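 further: temperature-sensitive mutant grown at 25 °C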
SKKanGAS inh – SKKanGAS growth inhibition; S. pyogenes SKKanGAS, kanamycin growth, BacTiter-Glo, 6 h; inhibition, % at 7.5 µM; hit rate 1.3% among 300,000; AID 1662;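 active means mean replicate score, as percent of positive control median, at least 50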;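 further: strain carries kanamycin resistance gene driven by streptokinase promoter and grows in 40 µg/ml kanamycin; loss of luminescence reflects streptokinase promoter inhibition or plain growth inhibition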
NALP3 yeast inh – NALP3 inhibition in yeast; hit rate 0.39% among 330,000; Yeast reconstituted NLRP3/ASC/caspase-1, beta-gal luminescence, 24 h; inhibition, % at 10 µM; AID 2825;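 active means inhibition of 50% or more; inactive means inhibition below 50%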
tim10-1 inh – inhibits growth of tim10-1 mutant yeast. S. cerevisiae tim10-1 ts strain growth, BacTiter-Glo, 24 h. inhibition, % at 20 µM. hit rate 2.2% among 330,000. AID 463190;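 active means inhibition of at least 40%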;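 further: mutant grown at 25 °C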
TIM10 inh – TIM10 yeast growth inhibition. AID 463195. hit rate 1.4% among 330,000. inhibition, % at 10 µM. S. cerevisiae TIM10 strain growth, BacTiter-Glo luminescence, 24 h;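 active means inhibition of 40% or more at the single tested concentration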;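 further: wild-type TIM10 isogenic control strain grown at permissive 25 °C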
Of the large screens only hits and unclear results are named; the others gave an inactive call. Hits are enriched below; roughly 4.6% of the tested compounds scored in any of these assays.

O=C(O)/C=C/C(=O)Nc1ccc(C2(c3ccc(NC(=O)/C=C/C(=O)O)cc3)c3ccccc3-c3ccccc32)cc1	none
O=C(Nc1nnc(-c2ccncc2)o1)c1ccccc1	none
N/C(=N\OC(=O)c1ccco1)c1ccccc1	none
Cc1ccc(S(=O)(=O)/N=C2\C=C(Nc3cccc(C(=O)O)c3)C(=O)c3ccccc32)cc1	SKKanGAS inh 87.2
N=C1S/C(=C\c2cccc3ccccc23)C(=O)N1c1ccc(F)cc1	SKKanGAS inh 56
Cc1ccc(SC/C(O)=C(\C#N)c2nc3ccccc3s2)cc1	SKKanGAS inh 77
Fc1ccc(CSc2ncnc3sc4c(c23)CCCC4)cc1	SKKanGAS inh 77.5
COc1ccc(C2=NN(CC(=O)Nc3cc(C)ccc3C)C(=O)CC2)cc1	none
CNc1ccccc(-c2ccc3cc4c(cc3n2)OCO4)c1=O	none
Cc1c(C(=O)N2CCOCC2)sc2nc(-c3ccccc3)cn12	none
O=C(O)c1ccc(Nc2nc(-c3ccc([N+](=O)[O-])cc3)nc3ccccc23)cc1	none
COCc1cc(=O)n2[nH]cc(-c3ccccc3)c2n1	none
O=C(NNc1nc(-c2ccccc2)cs1)c1ccc(F)cc1	SKKanGAS inh 52.8
Cc1cccc(NC(=O)CSc2c3c(nc4ccccc24)CCC3)n1	none
O=C(Cc1ccccc1)Nn1c(O)c(/C=C2\C=Nc3ccccc32)sc1=S	SKKanGAS inh 50 (no result: tim23-1 inh, NALP3 yeast inh, tim10-1 inh, TIM10 inh)
Cc1cc2c(c(C)nn2-c2ccccc2)c(=O)o1	none
O=C1CC(c2ccccc2)CC(O)=C1C=NCCN1CCN(Cc2ccccc2)CC1 (configuration not stated)	none
CC12C(=O)N(Cc3ccco3)C(=O)C1C1c3ccccc3C2c2ccccc21 (configuration not stated)	none
O=C(Cc1ccc(Br)cc1)Nc1ccc(Cl)cc1	none
Nc1nonc1-n1nnc(C(=O)N/N=C/c2cc(Cl)ccc2O)c1CN1CCCCCC1	SKKanGAS inh 49.8
O=C(CP(=O)(c1ccccc1)c1ccccc1)N/N=C/c1cc(Br)cc(Br)c1O	SKKanGAS inh 101.6
COc1ccc(CN2CCc3ccc(NC(=O)c4ccncc4)cc3C2)c(F)c1	SKKanGAS inh 50
CC1(C)Oc2ccc3ccc(=O)oc3c2/C(=C/NNC(N)=S)C1=O	SKKanGAS inh 82.0
Cc1ccc(NNC(=O)c2cc(C(C)(C)C)nn2Cc2ccccc2)cc1	SKKanGAS inh 60.3
CCC1CCCCN1S(=O)(=O)c1ccc(C(=O)Nc2nnc(-c3ccccc3Cl)o2)cc1 (configuration not stated)	SKKanGAS inh 110
CC1(C)Cc2c(cnn2-c2ccccc2)-c2c1c1ccccc1n2CC(O)CCl (configuration not stated)	SKKanGAS inh 64
Cc1cc(C)c2c(n1)sc1c(=O)n(CC(=O)c3ccccc3)cnc12	SKKanGAS inh 93
CSc1ncc(CN2CCc3c([nH]c4ccccc34)C2C(C)(C)C)cn1 (configuration not stated)	SKKanGAS inh 51.5
COc1nc(Cl)cn(-c2ccc(C)cc2)c1=O	none
COC(=O)c1sccc1NC(=O)CC1C(=O)NCCN1C(=O)c1ccc(C)c(C)c1 (configuration not stated)	none
O=C(Nc1nnc(C2=COCCO2)o1)c1cccc(Br)c1	SKKanGAS inh 100
Oc1[nH]c2ccccc2c1N=NC(=S)N1CCOCC1	SKKanGAS inh 77
COc1ccccc1OCC(=O)Nc1ccc(S(=O)(=O)N2CCCCCC2)cc1	none
CC(C)=C[C@@H]1C[C@H](C)[C@H]2CC[C@H](C)c3c(O[C@@H]4O[C@@H](C)[C@@H](O)[C@@H](O)[C@@H]4O)c(O)c(C)c1c32	PfHsp90 set2 104.9 (no result: SKKanGAS inh)
CCOC(=O)c1ccc(NC(=O)c2nc[nH]c2C(=O)N[C@H](C)c2ccccc2)cc1	SKKanGAS inh 78
CCOC(=O)C1CCN(C(c2cccnc2)c2c(NC(=O)c3ccco3)sc(C)c2C)CC1 (configuration not stated)	none
